Compound activity from PubChem.
Sampled rows, rich in hits. Any-hit rate of the full collection: about 1.4%.
MRP1 act: MRP-1 activation. H69AR cells + doxorubicin, viability rescue, CellTiter-Glo. viability increase, % at 10 µM. actives 0.61% (n = 140,000);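 active means viability gain under doxorubicin at or above a set limit, the compound median plus 3 SD, cut at about 4.7% in these data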;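 further: MRP-1 overexpressing cells given doxorubicin 25 µM after compound pretreatment; 18-22 h compound pretreatment then 72 h with doxorubicin before readout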
MRP resist rev: reverses drug resistance mediated by MRP; H69AR cells + 2 uM doxorubicin, CellTiter-Glo, 72 h; AID 602; differential viability (reversal), % at 10 µM; actives 0.04% (n = 85,000);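 active means viability drop by adding the cancer drug above about 55%, with treated viability meeting a 40% cutoff, limit read from the data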;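 further: larger differential means the compound sensitizes cells more to doxorubicin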
IL1B cytotox: HUVEC cytotoxicity counter-screen, IL-1B stimulated | cell count reduction, % at 2 µM | AID 845 | HUVEC cell count loss, Hoechst imaging | actives 0.41% (n = 94,000);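 active means cell count reduction more than 3 SD above the screen-wide mean, cut at about 70% in these data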
sdo1 growth: compounds rescuing growth of sdo1-depleted yeast, bone marrow failure model; actives 0.21% (n = 140,000); z-score at 10 µM; S. cerevisiae sdo1-depleted JHY4D growth rescue, OD600 30 h; active compounds read high; pdr5 snq2 efflux-pump mutant strain;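 active means z-score above 3 at both the 24 hr and the 30 hr optical density reads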
NFkB transloc inh: blocks IL-1B driven NFkB nuclear translocation in HUVEC cells | HUVEC IL-1B NFkB p65 nuclear translocation imaging | inhibition, % at 2 µM | actives 0.43% (n = 94,000) | AID 796;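 active means inhibition above about 30% together with a positive call from visual inspection of the well image, limit read from the data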;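 further: nuclear over cytoplasmic p65 intensity ratio measured by imaging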
IL1B NFkB pot: enhances IL-1B driven NFkB nuclear translocation | actives 0.3% (n = 94,000) | AID 819 | activation, % at 2 µM | HUVEC IL-1B NFkB p65 nuclear translocation imaging;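 active means activation above 40%, about the mean plus 3 SD, also judged a hit on visual image review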;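 further: percent activation is computed from the nuclear over cytoplasmic p65 intensity ratio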
Numbers stand for hits; n = inactive; x = no result shown.

SMILES	MRP1 act	MRP resist rev	IL1B cytotox	sdo1 growth	NFkB transloc inh	IL1B NFkB pot
Cc1ccc(NC(=O)CNC(=O)c2cccs2)cc1S(=O)(=O)Nc1ccc(Cl)cc1	7.0	x	x	n	x	x
Cc1cc(C)n(-c2nc3ccccc3[nH]c2=O)n1	n	x	87	n	n	n
COC(=O)c1c(C)[nH]c(C(=O)CSc2ccc(Cl)cc2)c1C	n	n	n	n	n	n
CCCCn1nnnc1NCc1cccc(OC)c1OC	n	x	n	n	n	114
CCC1CCCCN1C(=O)CSc1nnc(-c2cccs2)o1 (stereo not given)	n	n	85.7	n	97.4	n
N#Cc1nc(COc2ccc(Br)cc2)oc1N1CCCCCC1	6.5	n	n	n	n	n
CCOc1ccc(CNC(=O)C2CCN(S(=O)(=O)CC)CC2)cc1OC	n	n	94	n	n	n
CCOC(=O)c1ccc(COC(=O)c2cc3ccccc3oc2=O)o1	n	n	76.3	n	n	n
Cc1ccccc1CS(=O)(=O)c1nnc([C@H](Cc2ccccc2)NC(=O)OC(C)(C)C)o1	n	n	n	n	n	n
COc1cc(CNC(=O)c2cccc(COc3ccc(Cl)cc3)c2)cc(OC)c1	4.8	x	x	n	x	x
C=CCSC1=NC(=O)/C(=C/c2cccs2)S1	8.8	x	x	n	x	x
CCOCCCNS(=O)(=O)c1ccc(-n2cnnn2)c(OC)c1	n	n	n	n	n	n
COc1cc(N(C)C)c(NC(C)=O)cc1C(=O)O	n	n	85	n	n	n
CCOC(=O)C1CCN(C(=S)Nc2cccc(C)c2C)CC1	n	x	x	n	x	x
CCOc1ccc(OCCSc2nc3ccccc3o2)cc1	n	n	n	n	42	n
CC(/C=C/c1ccc2c(c1)OCO2)=N/NC(=O)c1ccc(C)nc1	n	x	x	n	x	x
N#CC1=C(N)SC(N)=C(C#N)C1c1cccc(O)c1	5.1	n	n	n	n	n
COc1ccccc1OCC(=O)O	n	n	n	n	n	n
COc1ccc(N2CCN(c3oc(COc4ccccc4)nc3C#N)CC2)cc1	n	n	x	n	x	x
Cn1c(SCc2ccc(Cl)cc2Cl)nc(C(F)(F)F)cc1=O	n	x	n	n	n	44
Cc1cc(NS(=O)(=O)c2ccc(NC(=O)COc3ccccc3Cl)cc2)no1	n	n	n	n	n	n
CC(NCc1ccc(-c2ccccc2)cc1)C(O)c1ccccc1 (stereo not given)	n	x	x	n	x	x
O=C(Nc1cccnc1)C1CC(c2ccc(Cl)c(Cl)c2)=NO1 (stereo not given)	6.0	n	n	n	n	n
Cc1ccc(NC(=O)COC(=O)c2cc(C)nc3ccccc23)c([N+](=O)[O-])c1	n	x	x	n	x	x
Cc1ccc(C)c(N2CCN(C(=O)c3ccc4nc(-c5ccco5)c(-c5ccco5)nc4c3)CC2)c1	9.9	n	n	n	n	n
SMILES	MRP1 act	MRP resist rev	IL1B cytotox	sdo1 growth	NFkB transloc inh	IL1B NFkB pot
CC(C)(C)OC(=O)N[C@@H](Cc1ccccc1)c1nnc(S(=O)(=O)Cc2ccccc2)o1	n	x	n	n	38.4	n
Cc1ccc2c(C(=O)CN3CCN(C4CCCCC4)CC3)c(C)[nH]c2c1	n	n	92	n	n	n
Cc1cccc(C)c1OCCNC(=O)CCC(=O)c1ccccc1	n	x	x	n	x	x
CC(C)NC(=O)/C(=C/c1cn(-c2ccccc2)nc1-c1cccc([N+](=O)[O-])c1)NC(=O)c1ccccc1	n	x	x	n	x	x
CCCC1S/C(=N/N=C/c2ccc(OC)cc2)N(Cc2ccccc2)C1=O (stereo not given)	6.0	n	n	n	n	n
CCCCn1nnnc1NCc1ccc(OC)c(OC)c1	n	n	n	n	n	n
Cc1ccc(OCC(=O)N/N=C2\CCOc3c(C)cccc32)cc1	n	x	n	n	n	n
Cc1ccc(S(=O)(=O)N/N=C\c2cn(-c3ccccc3)nc2-c2ccccc2)cc1	6.2	x	n	n	n	n
Cc1nnc(NC(=O)CSc2cn(CCNC(=O)c3ccccc3)c3ccccc23)s1	n	n	n	n	n	n
CC(C)OC(=O)CSc1nnc2n1C(C)(C)Cc1ccccc1-2	181.0	x	n	n	n	n
CN1OC(COC(=O)c2ccc(Cl)cc2Cl)CC1c1ccccc1 (stereo not given)	n	x	n	n	n	n
O=C(c1ccco1)N1CCN=C1SCc1cccc(F)c1	n	n	n	n	n	n
CCOC(=O)Cc1csc(NC(=S)NC(=O)C(C)(C)C)n1	13	x	x	n	x	x
